Assay results reported in ChEMBL document CHEMBL1961873, “Compounds: GSK PKIS; Assays: Nanosyn kinase panel” (2012).

Tests used:
[1] = target: Sphingosine kinase 1 (Homo sapiens) (UniProt Q9NYA1); conditions: at 1 µM;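 note: mean SPHK1 inhibition value reported from the GSK PKIS kinase panel screen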
[2] = target: T1, Sphingosine kinase 2 (Homo sapiens) (UniProt Q9NRA0); conditions: at 0.1 µM
T1 sequence (whole entry): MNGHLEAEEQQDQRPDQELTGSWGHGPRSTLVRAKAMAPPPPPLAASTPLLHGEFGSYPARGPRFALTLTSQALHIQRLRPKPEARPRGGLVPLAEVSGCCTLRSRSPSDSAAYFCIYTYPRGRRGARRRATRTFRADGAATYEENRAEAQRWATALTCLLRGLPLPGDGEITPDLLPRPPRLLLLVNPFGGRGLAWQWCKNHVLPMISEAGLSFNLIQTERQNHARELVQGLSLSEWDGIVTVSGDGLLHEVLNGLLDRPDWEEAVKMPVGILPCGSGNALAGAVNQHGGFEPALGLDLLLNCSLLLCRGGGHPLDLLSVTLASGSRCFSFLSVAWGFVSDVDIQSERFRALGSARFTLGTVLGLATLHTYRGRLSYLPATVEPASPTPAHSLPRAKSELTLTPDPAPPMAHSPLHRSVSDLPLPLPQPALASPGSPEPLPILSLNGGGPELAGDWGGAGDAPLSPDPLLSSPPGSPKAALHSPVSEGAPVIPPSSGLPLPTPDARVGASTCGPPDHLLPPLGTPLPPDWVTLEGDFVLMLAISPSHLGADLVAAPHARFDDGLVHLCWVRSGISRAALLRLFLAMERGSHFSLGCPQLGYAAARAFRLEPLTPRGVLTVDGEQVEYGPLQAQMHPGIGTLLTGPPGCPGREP

[3] = target: T1, Sphingosine kinase 2 (Homo sapiens); conditions: at 1 µM
[4] = target: Casein kinase II subunit alpha (Homo sapiens) (UniProt P68400); conditions: at 0.1 µM
[5] = target: Casein kinase II subunit alpha (Homo sapiens) (UniProt P68400); conditions: at 1 µM
[6] = target: T2, Inhibitor of nuclear factor kappa-B kinase subunit alpha (Homo sapiens) (UniProt O15111); conditions: at 0.1 µM
T2 sequence (whole entry): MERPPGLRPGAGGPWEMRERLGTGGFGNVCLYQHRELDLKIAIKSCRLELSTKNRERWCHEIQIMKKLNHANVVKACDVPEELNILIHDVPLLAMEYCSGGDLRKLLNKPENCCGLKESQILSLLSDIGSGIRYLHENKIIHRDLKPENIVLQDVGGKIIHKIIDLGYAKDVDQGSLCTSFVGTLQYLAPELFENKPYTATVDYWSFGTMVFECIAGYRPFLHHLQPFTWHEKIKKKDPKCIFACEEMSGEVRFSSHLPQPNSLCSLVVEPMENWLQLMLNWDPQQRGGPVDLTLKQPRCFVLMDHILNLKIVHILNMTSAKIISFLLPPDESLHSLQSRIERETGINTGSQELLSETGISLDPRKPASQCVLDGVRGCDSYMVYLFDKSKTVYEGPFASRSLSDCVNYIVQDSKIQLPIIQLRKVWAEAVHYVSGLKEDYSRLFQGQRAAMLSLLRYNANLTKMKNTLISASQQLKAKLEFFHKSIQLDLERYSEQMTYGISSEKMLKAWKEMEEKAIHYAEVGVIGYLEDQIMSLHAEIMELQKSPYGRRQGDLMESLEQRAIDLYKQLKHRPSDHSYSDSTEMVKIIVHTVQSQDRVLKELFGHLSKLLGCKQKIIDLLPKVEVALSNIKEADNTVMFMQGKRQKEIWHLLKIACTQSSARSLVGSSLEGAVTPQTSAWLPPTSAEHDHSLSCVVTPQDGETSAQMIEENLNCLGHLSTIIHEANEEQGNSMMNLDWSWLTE

[7] = target: T2, Inhibitor of nuclear factor kappa-B kinase subunit alpha (Homo sapiens); conditions: at 1 µM
[8] = target: T3, Inhibitor of nuclear factor kappa-B kinase subunit beta (Homo sapiens) (UniProt O14920); conditions: at 0.1 µM
T3 sequence (whole entry): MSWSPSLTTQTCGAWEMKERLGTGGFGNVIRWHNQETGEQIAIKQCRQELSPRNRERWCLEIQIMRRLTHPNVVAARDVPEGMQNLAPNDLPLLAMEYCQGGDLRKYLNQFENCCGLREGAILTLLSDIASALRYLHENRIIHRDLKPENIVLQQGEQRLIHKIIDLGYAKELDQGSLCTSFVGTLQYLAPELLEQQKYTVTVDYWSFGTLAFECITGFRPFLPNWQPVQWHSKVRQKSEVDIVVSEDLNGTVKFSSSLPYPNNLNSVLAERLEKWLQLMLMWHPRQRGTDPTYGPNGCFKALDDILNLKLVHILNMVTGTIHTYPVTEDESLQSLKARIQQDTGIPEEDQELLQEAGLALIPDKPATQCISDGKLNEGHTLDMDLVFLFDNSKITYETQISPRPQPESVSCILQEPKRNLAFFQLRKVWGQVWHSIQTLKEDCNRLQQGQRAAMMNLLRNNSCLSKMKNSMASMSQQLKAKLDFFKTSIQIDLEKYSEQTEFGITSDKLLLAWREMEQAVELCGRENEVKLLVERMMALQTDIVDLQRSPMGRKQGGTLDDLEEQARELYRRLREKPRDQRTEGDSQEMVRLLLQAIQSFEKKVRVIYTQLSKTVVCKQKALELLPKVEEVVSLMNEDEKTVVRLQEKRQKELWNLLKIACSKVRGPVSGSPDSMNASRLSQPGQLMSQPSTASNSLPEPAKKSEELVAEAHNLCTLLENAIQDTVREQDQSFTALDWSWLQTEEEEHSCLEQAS

[9] = target: T3, Inhibitor of nuclear factor kappa-B kinase subunit beta (Homo sapiens); conditions: at 1 µM
[10] = target: T4, Inhibitor of nuclear factor kappa-B kinase subunit epsilon (Homo sapiens) (UniProt Q14164); conditions: at 0.1 µM
T4 sequence (whole entry): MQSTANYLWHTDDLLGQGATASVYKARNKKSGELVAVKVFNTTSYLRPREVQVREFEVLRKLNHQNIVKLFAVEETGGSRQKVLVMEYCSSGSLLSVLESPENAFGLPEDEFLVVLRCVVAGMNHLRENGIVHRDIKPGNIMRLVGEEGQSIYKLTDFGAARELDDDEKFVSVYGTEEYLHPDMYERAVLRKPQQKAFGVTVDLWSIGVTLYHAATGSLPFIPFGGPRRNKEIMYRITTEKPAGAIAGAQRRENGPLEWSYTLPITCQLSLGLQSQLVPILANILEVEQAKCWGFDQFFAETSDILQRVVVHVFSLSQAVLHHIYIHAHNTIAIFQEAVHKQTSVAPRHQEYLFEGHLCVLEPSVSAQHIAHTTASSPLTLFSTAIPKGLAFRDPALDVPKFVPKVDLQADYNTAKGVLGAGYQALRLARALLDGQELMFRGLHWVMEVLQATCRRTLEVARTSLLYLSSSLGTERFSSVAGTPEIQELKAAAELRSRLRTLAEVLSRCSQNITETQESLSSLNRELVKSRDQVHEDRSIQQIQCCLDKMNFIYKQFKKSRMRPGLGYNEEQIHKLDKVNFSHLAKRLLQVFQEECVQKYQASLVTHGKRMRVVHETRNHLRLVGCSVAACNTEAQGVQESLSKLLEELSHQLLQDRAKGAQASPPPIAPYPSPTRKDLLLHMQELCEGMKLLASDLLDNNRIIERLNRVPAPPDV

[11] = target: T4, Inhibitor of nuclear factor kappa-B kinase subunit epsilon (Homo sapiens); conditions: at 1 µM
[12] = target: T5, Serine/threonine-protein kinase Nek1 (Homo sapiens) (UniProt Q96PY6); conditions: at 0.1 µM
T5 sequence (whole entry): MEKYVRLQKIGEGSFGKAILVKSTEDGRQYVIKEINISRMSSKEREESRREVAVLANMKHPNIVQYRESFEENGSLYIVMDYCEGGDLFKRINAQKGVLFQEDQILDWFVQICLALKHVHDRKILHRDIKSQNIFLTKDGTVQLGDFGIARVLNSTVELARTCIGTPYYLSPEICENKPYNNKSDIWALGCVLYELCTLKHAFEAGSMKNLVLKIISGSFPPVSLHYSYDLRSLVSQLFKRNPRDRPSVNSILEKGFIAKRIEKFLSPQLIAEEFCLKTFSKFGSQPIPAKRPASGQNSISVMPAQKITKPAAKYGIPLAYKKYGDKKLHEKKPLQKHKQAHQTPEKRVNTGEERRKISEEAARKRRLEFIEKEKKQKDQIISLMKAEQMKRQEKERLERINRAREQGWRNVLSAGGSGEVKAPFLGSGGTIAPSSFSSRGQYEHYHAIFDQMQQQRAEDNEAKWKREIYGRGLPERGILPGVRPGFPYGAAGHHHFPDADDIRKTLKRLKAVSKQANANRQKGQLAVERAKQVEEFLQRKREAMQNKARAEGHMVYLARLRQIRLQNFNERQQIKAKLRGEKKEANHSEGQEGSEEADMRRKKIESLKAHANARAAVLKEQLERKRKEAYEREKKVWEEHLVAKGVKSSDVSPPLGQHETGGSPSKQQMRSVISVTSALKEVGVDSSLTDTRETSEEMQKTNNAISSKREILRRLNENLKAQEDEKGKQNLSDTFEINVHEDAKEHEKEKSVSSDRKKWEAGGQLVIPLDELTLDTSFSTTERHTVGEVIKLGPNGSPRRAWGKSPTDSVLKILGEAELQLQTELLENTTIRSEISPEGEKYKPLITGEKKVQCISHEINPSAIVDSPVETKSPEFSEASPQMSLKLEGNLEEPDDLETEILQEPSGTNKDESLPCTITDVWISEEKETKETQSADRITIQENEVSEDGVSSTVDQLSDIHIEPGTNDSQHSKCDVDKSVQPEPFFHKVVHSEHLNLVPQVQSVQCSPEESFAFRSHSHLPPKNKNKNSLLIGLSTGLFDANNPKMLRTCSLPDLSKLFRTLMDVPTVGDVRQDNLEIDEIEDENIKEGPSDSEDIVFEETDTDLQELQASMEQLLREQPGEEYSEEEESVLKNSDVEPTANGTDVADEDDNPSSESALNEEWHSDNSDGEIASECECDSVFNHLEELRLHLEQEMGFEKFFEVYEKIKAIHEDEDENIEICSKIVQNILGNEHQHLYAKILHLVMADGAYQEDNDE

[13] = target: T5, Serine/threonine-protein kinase Nek1 (Homo sapiens); conditions: at 1 µM
[14] = target: T6, Serine/threonine-protein kinase Nek2 (Homo sapiens) (UniProt P51955); conditions: at 0.1 µM
T6 sequence (whole entry): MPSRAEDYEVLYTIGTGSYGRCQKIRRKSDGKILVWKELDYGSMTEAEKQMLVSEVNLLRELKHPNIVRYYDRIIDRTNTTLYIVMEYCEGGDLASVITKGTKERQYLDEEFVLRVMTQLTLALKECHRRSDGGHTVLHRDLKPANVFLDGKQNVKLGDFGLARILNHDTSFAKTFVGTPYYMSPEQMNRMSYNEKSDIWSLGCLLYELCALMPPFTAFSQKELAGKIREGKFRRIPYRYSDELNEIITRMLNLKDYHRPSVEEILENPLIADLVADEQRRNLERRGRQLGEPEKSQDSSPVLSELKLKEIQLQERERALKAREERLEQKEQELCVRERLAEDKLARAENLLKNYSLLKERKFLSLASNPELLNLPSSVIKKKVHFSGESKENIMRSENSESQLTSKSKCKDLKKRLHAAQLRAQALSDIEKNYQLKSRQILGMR

[15] = target: T6, Serine/threonine-protein kinase Nek2 (Homo sapiens); conditions: at 1 µM
[16] = target: Serine/threonine-protein kinase Nek6 (Homo sapiens) (UniProt Q9HC98); conditions: at 0.1 µM
[17] = target: Serine/threonine-protein kinase Nek6 (Homo sapiens) (UniProt Q9HC98); conditions: at 1 µM
[18] = target: Serine/threonine-protein kinase Nek7 (Homo sapiens) (UniProt Q8TDX7); conditions: at 0.1 µM
[19] = target: Serine/threonine-protein kinase Nek7 (Homo sapiens) (UniProt Q8TDX7); conditions: at 1 µM
[20] = target: T7, Serine/threonine-protein kinase Nek9 (Homo sapiens) (UniProt Q8TD19); conditions: at 0.1 µM;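 note: reported value is the mean percent inhibition of NEK9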
T7 sequence (whole entry): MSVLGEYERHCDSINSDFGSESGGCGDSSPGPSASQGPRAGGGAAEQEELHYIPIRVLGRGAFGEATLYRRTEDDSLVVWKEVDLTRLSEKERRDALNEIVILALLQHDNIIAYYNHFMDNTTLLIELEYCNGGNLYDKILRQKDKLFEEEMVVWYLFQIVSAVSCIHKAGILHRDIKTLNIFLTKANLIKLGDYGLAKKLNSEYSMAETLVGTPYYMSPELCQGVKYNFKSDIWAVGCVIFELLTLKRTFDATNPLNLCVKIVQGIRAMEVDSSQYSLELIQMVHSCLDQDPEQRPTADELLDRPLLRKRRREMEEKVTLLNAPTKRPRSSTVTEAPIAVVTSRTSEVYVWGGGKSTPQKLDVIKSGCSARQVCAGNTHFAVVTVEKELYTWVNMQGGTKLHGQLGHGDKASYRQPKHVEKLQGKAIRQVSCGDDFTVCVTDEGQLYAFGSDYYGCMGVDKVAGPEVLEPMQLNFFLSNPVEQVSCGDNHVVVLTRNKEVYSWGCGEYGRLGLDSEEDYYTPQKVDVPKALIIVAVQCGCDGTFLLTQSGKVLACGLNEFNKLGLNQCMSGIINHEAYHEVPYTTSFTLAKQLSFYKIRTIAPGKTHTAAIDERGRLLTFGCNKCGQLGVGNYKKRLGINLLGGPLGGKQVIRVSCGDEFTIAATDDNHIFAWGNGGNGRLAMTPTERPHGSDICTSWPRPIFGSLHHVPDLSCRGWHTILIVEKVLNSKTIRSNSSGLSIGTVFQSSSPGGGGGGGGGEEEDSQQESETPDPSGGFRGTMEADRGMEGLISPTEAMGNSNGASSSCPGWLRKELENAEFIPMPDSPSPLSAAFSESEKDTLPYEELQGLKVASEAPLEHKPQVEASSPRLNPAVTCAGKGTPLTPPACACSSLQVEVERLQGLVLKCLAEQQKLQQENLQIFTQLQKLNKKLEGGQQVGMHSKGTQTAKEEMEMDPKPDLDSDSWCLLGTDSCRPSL

Chain of Serine/threonine-protein kinase Nek7 (Homo sapiens) (Q8TDX7 whole entry, looked up): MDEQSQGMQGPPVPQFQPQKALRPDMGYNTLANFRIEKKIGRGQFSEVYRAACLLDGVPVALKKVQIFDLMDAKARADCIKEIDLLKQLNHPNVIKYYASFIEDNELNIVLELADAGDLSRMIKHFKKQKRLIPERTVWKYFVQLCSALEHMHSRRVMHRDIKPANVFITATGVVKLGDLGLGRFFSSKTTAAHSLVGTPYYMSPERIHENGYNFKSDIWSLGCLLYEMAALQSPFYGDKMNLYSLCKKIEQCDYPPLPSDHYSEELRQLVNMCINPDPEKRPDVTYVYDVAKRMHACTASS
Chain of Serine/threonine-protein kinase Nek6 (Homo sapiens) (Q9HC98 whole entry): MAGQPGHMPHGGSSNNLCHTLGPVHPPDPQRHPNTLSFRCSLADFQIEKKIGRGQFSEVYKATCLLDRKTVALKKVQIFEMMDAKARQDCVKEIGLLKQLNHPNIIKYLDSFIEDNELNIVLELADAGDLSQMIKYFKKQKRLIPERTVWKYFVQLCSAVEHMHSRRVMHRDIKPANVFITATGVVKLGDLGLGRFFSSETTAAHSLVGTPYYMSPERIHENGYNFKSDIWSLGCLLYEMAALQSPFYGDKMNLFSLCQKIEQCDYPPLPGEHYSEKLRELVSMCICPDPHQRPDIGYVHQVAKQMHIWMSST
Chain of Casein kinase II subunit alpha (Homo sapiens) (P68400 whole entry, looked up): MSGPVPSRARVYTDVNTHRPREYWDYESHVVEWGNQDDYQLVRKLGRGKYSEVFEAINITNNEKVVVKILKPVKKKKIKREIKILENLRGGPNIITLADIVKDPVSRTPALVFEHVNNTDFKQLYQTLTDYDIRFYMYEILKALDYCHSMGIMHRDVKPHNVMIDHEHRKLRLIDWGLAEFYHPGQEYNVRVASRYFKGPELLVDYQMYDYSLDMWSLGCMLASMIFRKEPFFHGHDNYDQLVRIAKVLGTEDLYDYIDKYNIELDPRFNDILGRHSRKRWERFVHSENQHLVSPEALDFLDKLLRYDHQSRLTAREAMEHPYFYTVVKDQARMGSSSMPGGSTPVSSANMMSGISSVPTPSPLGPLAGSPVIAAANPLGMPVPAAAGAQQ
Chain of Sphingosine kinase 1 (Homo sapiens) (Q9NYA1 whole entry): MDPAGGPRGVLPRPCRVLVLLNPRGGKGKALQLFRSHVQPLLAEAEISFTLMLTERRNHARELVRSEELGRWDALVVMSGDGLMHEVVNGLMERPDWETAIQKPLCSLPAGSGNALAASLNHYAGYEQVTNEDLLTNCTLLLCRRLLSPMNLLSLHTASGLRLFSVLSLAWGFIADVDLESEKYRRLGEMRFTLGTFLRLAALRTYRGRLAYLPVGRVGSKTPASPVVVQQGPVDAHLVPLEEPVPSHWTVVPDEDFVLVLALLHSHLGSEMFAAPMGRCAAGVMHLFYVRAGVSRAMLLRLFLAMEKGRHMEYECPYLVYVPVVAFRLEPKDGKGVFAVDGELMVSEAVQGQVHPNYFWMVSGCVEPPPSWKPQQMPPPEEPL

CS(=O)(=O)CCN(CC#N)Cc1ccc(-c2ccc3ncnc(Nc4ccc(OCc5cccc(F)c5)c(Cl)c4)c3c2)o1
inhibition [1]: -0.02%
inhibition [2]: -0.3%
inhibition [3]: -0.75%
inhibition [4]: 5.37%
inhibition [5]: 1.72%
inhibition [6]: 4.16%
inhibition [7]: 2.09%
inhibition [8]: 3.6%
inhibition [9]: 3.73%
inhibition [10]: 1.37%
inhibition [11]: 1.93%
inhibition [12]: 0.91%
inhibition [13]: 1.78%
inhibition [14]: 3.59%
inhibition [15]: 2.16%
inhibition [16]: 2.16%
inhibition [17]: -0.23%
inhibition [18]: 2.49%
inhibition [19]: 7.27%
inhibition [20]: 2.5%
